# Tests used:
# [1] = target: Sphingosine kinase 1 (Homo sapiens) (UniProt Q9NYA1); settings: at 1 µM;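 further: mean SPHK1 inhibition value reported from the GSK PKIS kinase panel screen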
# [2] = target: T1, Sphingosine kinase 2 (Homo sapiens) (UniProt Q9NRA0); settings: at 0.1 µM
# T1 sequence (whole entry): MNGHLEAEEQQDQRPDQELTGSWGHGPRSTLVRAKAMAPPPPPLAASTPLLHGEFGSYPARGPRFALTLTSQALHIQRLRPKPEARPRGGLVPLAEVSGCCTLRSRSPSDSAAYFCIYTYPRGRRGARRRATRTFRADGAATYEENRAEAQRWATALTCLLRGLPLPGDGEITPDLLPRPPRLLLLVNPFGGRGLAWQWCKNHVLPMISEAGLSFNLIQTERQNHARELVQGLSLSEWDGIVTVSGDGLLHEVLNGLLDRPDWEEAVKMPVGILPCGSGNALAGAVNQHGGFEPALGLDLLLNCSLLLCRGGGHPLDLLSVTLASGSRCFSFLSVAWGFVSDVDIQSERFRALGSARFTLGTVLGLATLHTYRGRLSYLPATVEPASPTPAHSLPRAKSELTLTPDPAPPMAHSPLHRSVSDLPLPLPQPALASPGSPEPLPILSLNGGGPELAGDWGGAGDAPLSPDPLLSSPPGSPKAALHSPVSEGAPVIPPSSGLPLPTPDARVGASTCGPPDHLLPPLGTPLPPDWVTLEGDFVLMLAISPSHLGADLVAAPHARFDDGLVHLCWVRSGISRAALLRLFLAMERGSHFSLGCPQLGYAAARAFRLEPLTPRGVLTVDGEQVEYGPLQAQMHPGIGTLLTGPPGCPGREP
# [3] = target: T1, Sphingosine kinase 2 (Homo sapiens); settings: at 1 µM
# [4] = target: Casein kinase II subunit alpha (Homo sapiens) (UniProt P68400); settings: at 0.1 µM
# [5] = target: Casein kinase II subunit alpha (Homo sapiens) (UniProt P68400); settings: at 1 µM
# [6] = target: T2, Inhibitor of nuclear factor kappa-B kinase subunit alpha (Homo sapiens) (UniProt O15111); settings: at 0.1 µM
# T2 sequence (whole entry): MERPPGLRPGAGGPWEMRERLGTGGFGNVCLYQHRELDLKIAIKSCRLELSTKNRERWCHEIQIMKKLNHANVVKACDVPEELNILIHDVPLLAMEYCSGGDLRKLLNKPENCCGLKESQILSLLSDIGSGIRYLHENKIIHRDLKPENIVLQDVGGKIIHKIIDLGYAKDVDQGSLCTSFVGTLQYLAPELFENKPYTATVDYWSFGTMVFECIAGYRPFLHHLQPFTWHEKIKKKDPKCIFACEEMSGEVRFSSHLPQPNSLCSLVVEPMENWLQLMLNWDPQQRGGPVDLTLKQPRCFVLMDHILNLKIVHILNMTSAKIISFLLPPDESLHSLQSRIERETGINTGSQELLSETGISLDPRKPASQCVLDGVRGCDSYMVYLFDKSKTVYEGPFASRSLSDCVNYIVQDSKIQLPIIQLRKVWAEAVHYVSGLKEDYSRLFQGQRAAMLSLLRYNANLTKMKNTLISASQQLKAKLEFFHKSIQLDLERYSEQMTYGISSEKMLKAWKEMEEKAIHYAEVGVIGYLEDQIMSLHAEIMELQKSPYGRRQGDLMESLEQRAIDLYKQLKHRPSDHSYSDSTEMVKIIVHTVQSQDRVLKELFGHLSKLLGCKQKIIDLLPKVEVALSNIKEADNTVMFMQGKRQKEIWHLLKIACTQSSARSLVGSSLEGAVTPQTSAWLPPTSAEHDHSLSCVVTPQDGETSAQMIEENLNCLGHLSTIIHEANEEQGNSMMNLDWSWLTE
# [7] = target: T2, Inhibitor of nuclear factor kappa-B kinase subunit alpha (Homo sapiens); settings: at 1 µM
# [8] = target: T3, Inhibitor of nuclear factor kappa-B kinase subunit beta (Homo sapiens) (UniProt O14920); settings: at 0.1 µM
# T3 sequence (whole entry): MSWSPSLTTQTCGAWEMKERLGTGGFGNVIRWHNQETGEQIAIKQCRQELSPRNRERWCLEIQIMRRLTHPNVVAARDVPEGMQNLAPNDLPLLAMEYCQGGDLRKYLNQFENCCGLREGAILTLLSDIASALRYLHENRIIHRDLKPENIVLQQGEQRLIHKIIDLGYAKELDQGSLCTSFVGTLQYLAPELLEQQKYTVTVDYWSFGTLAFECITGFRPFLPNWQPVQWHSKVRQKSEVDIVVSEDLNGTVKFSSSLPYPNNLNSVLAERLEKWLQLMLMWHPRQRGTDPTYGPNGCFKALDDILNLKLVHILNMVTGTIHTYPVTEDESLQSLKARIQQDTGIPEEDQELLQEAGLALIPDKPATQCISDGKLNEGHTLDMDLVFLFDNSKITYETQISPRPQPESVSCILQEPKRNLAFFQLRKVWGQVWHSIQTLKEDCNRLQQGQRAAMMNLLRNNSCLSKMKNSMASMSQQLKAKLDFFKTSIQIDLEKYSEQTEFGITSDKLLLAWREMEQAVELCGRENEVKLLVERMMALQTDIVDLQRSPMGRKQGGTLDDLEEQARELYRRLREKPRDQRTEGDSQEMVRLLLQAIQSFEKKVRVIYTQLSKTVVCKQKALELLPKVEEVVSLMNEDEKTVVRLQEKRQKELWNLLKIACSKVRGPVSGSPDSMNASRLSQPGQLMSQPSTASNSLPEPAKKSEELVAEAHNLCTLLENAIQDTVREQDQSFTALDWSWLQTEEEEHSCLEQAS
# [9] = target: T3, Inhibitor of nuclear factor kappa-B kinase subunit beta (Homo sapiens); settings: at 1 µM
# [10] = target: T4, Inhibitor of nuclear factor kappa-B kinase subunit epsilon (Homo sapiens) (UniProt Q14164); settings: at 0.1 µM
# T4 sequence (whole entry): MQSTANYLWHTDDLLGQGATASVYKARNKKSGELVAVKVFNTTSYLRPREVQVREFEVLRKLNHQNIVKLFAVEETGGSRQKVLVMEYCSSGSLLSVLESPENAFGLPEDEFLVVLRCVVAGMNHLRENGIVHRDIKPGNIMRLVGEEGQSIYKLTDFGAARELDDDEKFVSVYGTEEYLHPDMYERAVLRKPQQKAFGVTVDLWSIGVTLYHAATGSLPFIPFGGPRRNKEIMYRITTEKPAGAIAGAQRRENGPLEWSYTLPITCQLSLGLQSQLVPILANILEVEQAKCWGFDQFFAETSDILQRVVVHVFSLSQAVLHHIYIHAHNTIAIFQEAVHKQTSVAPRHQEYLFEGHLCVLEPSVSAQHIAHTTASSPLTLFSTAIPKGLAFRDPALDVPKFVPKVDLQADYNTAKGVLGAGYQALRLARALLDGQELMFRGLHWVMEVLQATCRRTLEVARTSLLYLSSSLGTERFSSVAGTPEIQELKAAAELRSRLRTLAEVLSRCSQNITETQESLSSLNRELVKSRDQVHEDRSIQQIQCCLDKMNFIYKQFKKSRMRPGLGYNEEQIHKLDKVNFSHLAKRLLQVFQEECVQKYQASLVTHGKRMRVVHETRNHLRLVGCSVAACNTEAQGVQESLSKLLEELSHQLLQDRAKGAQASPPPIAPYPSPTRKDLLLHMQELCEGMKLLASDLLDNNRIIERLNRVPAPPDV
# [11] = target: T4, Inhibitor of nuclear factor kappa-B kinase subunit epsilon (Homo sapiens); settings: at 1 µM
# [12] = target: T5, Serine/threonine-protein kinase Nek1 (Homo sapiens) (UniProt Q96PY6); settings: at 0.1 µM
# T5 sequence (whole entry): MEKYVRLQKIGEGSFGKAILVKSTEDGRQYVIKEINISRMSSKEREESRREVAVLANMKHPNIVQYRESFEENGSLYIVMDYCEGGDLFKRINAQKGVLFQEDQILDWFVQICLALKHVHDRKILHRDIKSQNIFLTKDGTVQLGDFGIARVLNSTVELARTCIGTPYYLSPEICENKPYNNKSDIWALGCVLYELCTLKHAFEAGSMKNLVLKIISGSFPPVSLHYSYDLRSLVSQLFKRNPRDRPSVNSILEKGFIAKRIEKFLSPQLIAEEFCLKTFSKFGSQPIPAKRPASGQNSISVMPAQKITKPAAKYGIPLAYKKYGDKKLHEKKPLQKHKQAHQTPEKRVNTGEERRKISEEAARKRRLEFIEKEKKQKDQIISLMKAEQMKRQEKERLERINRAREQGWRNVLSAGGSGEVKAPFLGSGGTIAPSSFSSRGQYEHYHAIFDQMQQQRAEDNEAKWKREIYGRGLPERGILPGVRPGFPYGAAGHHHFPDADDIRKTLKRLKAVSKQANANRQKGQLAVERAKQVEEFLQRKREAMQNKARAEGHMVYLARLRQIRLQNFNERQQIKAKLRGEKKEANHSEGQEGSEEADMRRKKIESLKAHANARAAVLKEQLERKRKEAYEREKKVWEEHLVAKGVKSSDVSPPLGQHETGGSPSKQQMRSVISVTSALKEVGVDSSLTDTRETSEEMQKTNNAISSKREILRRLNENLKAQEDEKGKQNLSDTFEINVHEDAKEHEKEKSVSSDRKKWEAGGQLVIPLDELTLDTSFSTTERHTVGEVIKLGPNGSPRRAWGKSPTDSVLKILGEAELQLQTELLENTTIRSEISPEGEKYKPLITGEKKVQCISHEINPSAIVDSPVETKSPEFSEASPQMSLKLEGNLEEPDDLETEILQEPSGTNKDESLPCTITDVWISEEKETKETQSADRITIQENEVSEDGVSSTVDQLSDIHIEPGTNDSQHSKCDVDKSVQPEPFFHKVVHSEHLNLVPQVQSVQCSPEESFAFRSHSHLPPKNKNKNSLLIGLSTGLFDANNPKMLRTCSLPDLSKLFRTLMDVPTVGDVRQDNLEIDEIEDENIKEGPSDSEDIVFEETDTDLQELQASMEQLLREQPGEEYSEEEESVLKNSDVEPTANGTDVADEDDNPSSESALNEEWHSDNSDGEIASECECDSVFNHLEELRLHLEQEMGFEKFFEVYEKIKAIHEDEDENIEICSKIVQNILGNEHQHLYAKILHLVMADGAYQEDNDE
# [13] = target: T5, Serine/threonine-protein kinase Nek1 (Homo sapiens); settings: at 1 µM
# [14] = target: T6, Serine/threonine-protein kinase Nek2 (Homo sapiens) (UniProt P51955); settings: at 0.1 µM
# T6 sequence (whole entry): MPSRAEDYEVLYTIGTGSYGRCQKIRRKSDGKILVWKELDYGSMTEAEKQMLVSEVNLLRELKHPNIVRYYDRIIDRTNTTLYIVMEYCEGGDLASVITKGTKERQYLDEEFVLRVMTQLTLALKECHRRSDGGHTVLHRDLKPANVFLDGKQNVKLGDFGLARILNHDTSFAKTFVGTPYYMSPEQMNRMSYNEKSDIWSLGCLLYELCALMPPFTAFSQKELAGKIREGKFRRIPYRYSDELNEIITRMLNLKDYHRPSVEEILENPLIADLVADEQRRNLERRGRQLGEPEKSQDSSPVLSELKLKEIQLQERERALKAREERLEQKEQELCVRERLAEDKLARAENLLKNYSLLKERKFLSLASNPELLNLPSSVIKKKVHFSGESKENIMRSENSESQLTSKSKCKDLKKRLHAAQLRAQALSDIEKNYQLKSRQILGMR
# [15] = target: T6, Serine/threonine-protein kinase Nek2 (Homo sapiens); settings: at 1 µM
# [16] = target: Serine/threonine-protein kinase Nek6 (Homo sapiens) (UniProt Q9HC98); settings: at 0.1 µM
# [17] = target: Serine/threonine-protein kinase Nek6 (Homo sapiens) (UniProt Q9HC98); settings: at 1 µM
# [18] = target: Serine/threonine-protein kinase Nek7 (Homo sapiens) (UniProt Q8TDX7); settings: at 0.1 µM
# [19] = target: Serine/threonine-protein kinase Nek7 (Homo sapiens) (UniProt Q8TDX7); settings: at 1 µM
# [20] = target: T7, Serine/threonine-protein kinase Nek9 (Homo sapiens) (UniProt Q8TD19); settings: at 0.1 µM;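 further: reported value is the mean percent inhibition of NEK9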
# T7 sequence (whole entry): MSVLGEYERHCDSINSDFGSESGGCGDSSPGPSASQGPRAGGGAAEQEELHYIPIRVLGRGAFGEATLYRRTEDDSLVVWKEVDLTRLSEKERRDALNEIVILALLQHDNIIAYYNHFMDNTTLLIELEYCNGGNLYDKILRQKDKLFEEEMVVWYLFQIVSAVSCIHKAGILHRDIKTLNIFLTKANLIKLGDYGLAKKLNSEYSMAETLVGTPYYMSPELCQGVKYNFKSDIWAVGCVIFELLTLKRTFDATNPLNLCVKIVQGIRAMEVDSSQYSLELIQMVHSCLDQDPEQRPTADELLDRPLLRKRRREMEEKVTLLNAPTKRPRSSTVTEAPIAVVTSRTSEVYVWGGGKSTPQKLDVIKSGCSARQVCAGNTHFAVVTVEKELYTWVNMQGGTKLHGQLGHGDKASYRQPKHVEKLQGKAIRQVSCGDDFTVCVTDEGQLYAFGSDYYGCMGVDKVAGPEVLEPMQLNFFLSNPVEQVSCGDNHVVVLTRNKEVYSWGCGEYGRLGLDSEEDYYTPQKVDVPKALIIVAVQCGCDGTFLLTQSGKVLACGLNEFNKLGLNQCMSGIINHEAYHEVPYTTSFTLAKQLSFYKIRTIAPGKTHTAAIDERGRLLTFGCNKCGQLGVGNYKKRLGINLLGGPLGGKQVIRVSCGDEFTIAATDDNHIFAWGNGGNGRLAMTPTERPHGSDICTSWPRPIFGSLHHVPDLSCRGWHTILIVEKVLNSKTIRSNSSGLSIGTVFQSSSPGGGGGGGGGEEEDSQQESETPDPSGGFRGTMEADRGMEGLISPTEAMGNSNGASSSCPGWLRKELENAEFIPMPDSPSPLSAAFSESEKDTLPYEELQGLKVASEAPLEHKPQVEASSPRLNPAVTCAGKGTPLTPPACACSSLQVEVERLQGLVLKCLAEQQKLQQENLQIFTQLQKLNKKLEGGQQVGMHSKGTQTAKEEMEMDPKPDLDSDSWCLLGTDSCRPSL
# Sequence of Casein kinase II subunit alpha (Homo sapiens) (P68400 whole entry, looked up): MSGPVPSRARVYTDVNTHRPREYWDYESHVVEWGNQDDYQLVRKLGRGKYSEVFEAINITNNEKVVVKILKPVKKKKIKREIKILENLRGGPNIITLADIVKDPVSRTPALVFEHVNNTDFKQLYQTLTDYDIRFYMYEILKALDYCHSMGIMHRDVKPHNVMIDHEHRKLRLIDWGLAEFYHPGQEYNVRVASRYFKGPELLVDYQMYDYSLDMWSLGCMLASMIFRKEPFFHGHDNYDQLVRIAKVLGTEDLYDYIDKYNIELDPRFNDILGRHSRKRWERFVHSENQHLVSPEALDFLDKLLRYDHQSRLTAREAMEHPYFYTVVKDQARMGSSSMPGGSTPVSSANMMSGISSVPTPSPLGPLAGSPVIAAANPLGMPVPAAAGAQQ
# Sequence of Serine/threonine-protein kinase Nek6 (Homo sapiens) (Q9HC98 whole entry): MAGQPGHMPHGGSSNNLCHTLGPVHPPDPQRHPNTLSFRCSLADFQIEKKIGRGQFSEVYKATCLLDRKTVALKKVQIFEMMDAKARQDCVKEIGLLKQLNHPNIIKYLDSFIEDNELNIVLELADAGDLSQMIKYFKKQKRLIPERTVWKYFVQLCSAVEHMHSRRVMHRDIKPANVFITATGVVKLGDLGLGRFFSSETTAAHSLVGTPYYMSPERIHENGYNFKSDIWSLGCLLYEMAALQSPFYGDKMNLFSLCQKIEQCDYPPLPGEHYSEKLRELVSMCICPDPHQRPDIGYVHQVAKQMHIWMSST
# Sequence of Serine/threonine-protein kinase Nek7 (Homo sapiens) (Q8TDX7 whole entry, looked up): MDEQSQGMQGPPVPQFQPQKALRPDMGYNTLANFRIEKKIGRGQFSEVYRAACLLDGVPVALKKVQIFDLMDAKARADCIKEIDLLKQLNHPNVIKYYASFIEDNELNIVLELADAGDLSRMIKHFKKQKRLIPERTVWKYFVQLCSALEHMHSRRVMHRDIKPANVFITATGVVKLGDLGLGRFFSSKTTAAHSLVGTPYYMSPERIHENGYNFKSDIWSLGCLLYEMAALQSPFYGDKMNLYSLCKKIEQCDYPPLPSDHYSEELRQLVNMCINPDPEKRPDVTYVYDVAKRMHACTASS
# Sequence of Sphingosine kinase 1 (Homo sapiens) (Q9NYA1 whole entry): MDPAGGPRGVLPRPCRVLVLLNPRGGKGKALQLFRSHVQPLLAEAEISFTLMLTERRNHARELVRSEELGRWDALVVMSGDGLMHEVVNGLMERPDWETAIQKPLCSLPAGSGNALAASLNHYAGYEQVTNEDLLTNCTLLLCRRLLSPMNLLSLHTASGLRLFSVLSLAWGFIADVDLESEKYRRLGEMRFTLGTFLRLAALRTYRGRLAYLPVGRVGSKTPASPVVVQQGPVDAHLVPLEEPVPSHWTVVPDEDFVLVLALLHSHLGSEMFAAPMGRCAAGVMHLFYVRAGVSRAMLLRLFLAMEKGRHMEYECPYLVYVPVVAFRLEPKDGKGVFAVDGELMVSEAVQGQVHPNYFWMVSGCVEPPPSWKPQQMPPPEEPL
smiles,measurement,setting,value
Cc1cc(Cl)cc2c1NC(=O)C2=NNc1ccc(S(N)(=O)=O)cc1,inhibition,[1],-2.79%
same,inhibition,[2],-0.11%
same,inhibition,[3],-2.78%
same,inhibition,[4],3.02%
same,inhibition,[5],8.79%
same,inhibition,[6],1.51%
same,inhibition,[7],10.1%
same,inhibition,[8],8.97%
same,inhibition,[9],7.33%
same,inhibition,[10],6.15%
same,inhibition,[11],6.95%
same,inhibition,[12],1.58%
same,inhibition,[13],2.35%
same,inhibition,[14],2.49%
same,inhibition,[15],2.54%
same,inhibition,[16],0.31%
same,inhibition,[17],1.33%
same,inhibition,[18],1.91%
same,inhibition,[19],1.96%
same,inhibition,[20],3.08%
